Calls of active or inactive are those of the source. The calls were made as follows: active = hit-call score of the fitted dose curve at least 0.9, where 1 is the maximum; inactive = score below 0.9.
Assay: ATG_TCF_b_cat_CIS: Attagene CIS-FACTORIAL HepG2 Assay for human T-Cell-Factor with beta-catenin (TCF/b-cat) (AID 2282965)
Settings: HepG2 TCF/beta-catenin cis-reporter transcription, actives raise or lower the signal
Outline: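 HepG2 cells transiently transfected with multiple cis-promoter-regulated reporter transcription units, so endogenous transcription factor activity is measured. Reporter mRNA read 24 hours after dosing by RT-PCR, fluorescent labelling and capillary electrophoresis; bidirectional fitting against DMSO.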

outcome, inactive:
Cc1ccc(N)c(S(=O)(=O)O)c1
CC1CC(O)CC(C)(C)C1 (centres undefined)
O=C(O)CNc1ccccc1
Cc1ncc[nH]1
O=Cc1ccccc1S(=O)(=O)O
CCOc1ccc(NC(=O)CC(C)O)cc1 (centres undefined)
CC(C)(N=C=O)c1cccc(C(C)(C)N=C=O)c1
CCCCC1(COC(=O)CCC(=O)O)C(=O)N(c2ccccc2)N(c2ccccc2)C1=O
CC=Cc1ccc(OC)c(OC)c1
COC(=O)c1cccnc1
OCc1cccc(Oc2ccccc2)c1
C=C[Si]1(C)O[Si](C)(C=C)O[Si](C)(C=C)O[Si](C)(C=C)O1 (centres undefined)
CC(C)=CCCC(C)CCOC=O (centres undefined)
CCCCCC(C=O)=Cc1ccccc1
COC(C)(C)CC(C)=O
CCc1ccc(O)cc1
C=CCOC(=O)CCCCCC
CCCN(CCC)S(=O)(=O)c1ccc(C(=O)O)cc1
C[Si]1(C)O[Si](C)(C)O[Si](C)(C)O1
CCCCCCOCCOCCO
CCCCCCCC(=O)OCCCCCC
Oc1ccc2cc(SSc3ccc4cc(O)ccc4c3)ccc2c1
NCc1ccco1
CCCCCCCCCCCCS(=O)(=O)Cl
CCC(C)=O
Cc1c(Cl)cccc1[N+](=O)[O-]
COC(=O)C=C(C)CCC=C(C)C
CCc1ccc(O)c(OC)c1
CCCCCCCCc1ccc(S(=O)(=O)O)cc1
CCCCC1CCC(O)CC1 (centres undefined)
O=c1c(O)c(-c2ccc(O)cc2)oc2cc(O)cc(O)c12
CCCCCCC(O)CCCCCCCCCCC(=O)O (centres undefined)
CCCCC(CC)COC(C)=O (centres undefined)
CCNCCO
OC[C@H]1O[C@@H](Oc2ccc(O)cc2)[C@H](O)[C@@H](O)[C@@H]1O
C#CC(C)(O)CC(C)C (centres undefined)

AC50, active:
CC(=O)C1(C)CC2=C(CCCC2(C)C)CC1C (centres undefined) 73.3 µM
O=C1CCCC=CCCCCCCCCCC1 49.3 µM
CCOC(=O)C1OC1c1ccccc1 (centres undefined) 48 µM

Reference: PubChem BioAssay (EPA / NIEHS)
